Screening results from PubChem BioAssay.
An excerpt weighted towards active compounds, which were near 4.5% of everything screened.
EBNA-1 inh: blocks EBNA-1 binding to DNA; 300,000 compounds, 0.34% hits; inhibition, % at 14.8 µM; EBNA-1 DNA binding, fluorescence polarization; in the data active means inhibition above about 28%
TPT1 inh: blocks Candida albicans tRNA 2'-phosphotransferase | recombinant caTPT1, FP RNA substrate dephosphorylation | inhibition, % at 5 µM | 300,000 compounds, 0.81% hits | AID 1962;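 active means inhibition above the mean of all tested compounds plus 3 SD, set per screening campaign, cut at about 24% in these data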
dFosB activator: enhances mouse delta FosB homodimer DNA binding; activation, % at 25 µM; P13346; purified delta FosB, TAMRA-CDK5 oligo fluorescence polarization; percent of positive-control signal above neutral wells; AID 493131; 340,000 compounds, 0.99% hits;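 active means mean activation above about 17%, with every replicate also reaching it, limit read from the data, passing the limit was not always enough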
ZTA DNA inh: ZTA (EBV) inhibition in EBNA-1 counter-screen | P03206 | 320,000 compounds, 0.15% hits | ZTA-DNA binding, fluorescence polarization | AID 2234 | inhibition, % at 11 µM; in the data active means inhibition above about 33%
Target sequence (P03206 whole entry, looked up): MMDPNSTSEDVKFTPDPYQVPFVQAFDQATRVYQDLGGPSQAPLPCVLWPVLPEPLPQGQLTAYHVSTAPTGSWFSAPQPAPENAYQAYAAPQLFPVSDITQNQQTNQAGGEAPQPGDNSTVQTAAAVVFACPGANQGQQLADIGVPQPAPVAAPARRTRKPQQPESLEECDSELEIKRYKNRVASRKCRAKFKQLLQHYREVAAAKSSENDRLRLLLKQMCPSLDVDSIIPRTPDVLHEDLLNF
Rpn11 block: Rpn11 (human) deubiquitinase inhibition; 360,000 compounds, 0.59% hits; inhibition, % at 20 µM; AID 588493; human 26S proteasome, Ub4-pepOG fluorescence polarization; 20S core pre-blocked with epoxomicin;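 active means inhibition at 20 µM, scaled to each plate's controls, above about 33%, limit read from the data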
GRIN3A LBD mod: modulators (binders) of human NR3A ligand-binding domain; NR3A LBD differential scanning fluorimetry, Tm shift; 0% = protein alone, 100% = glycine-bound protein; Tm shift relative to glycine control, % at 25 µM; 340,000 compounds, 2.5% hits; AID 1259313;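 active means melting temperature shift of at least 10% of the positive control shift, at one fixed dose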
caTPT1 confirm: confirmation of Candida albicans TPT1 inhibitors; shares compounds with TPT1 inh; recombinant caTPT1, fluorescence polarization, RNase T1 coupled; inhibition, % at 5 µM; 2,400 compounds, 74% hits;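 active means inhibition above the primary screen limit, the mean inhibition of all tested compounds plus 3 SD, cut at about 25% in these data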
RNase T1 counter: blocks Aspergillus oryzae RNase T1, a TPT1 counter-screen | 2,400 compounds, 83% hits | shares compounds with TPT1 inh | RNase T1 cleavage, fluorescence polarization, 1536-well | AID 2153 | inhibition, % at 5 µM;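 active means inhibition above the solvent-only control well mean plus 3 SD, limit set per screening run, cut at about 23% in these data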;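 further: inhibitors block cleavage so intact labeled substrate keeps polarization high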
Target sequence (P00651 whole entry, looked up): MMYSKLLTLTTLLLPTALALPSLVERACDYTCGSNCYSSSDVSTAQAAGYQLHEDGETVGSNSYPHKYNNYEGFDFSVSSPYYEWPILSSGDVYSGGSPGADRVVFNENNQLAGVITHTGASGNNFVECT
ZTA inh confirm: confirmation of Epstein-Barr virus ZTA DNA binding inhibitors | shares compounds with ZTA DNA inh | Zta-ZRE DNA binding, fluorescence polarization | inhibition, % at 11.1 µM | 320 compounds, 30% hits;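 active means mean inhibition across triplicate runs above the hit threshold derived for the original primary screen, cut at about 33% in these data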
EBNA-1 counter: EBNA-1 DNA binding inhibition, counter-screen for ZTA; fluorescence polarization; 320 tested, under 10 active; shares compounds with ZTA DNA inh; AID 2362; inhibition, % at 14.8 µM; call rule not given here
Rpn11 inh conf: Rpn11 inhibition confirmation, single concentration. shares compounds with Rpn11 block. purified human 26S proteasome, Ub4-pepOG fluorescence polarization; proteasome pretreated with epoxomicin. inhibition, % at 20 µM. 1,900 compounds, 29% hits. AID 602318
MMP-2 inh: MMP-2 (human) inhibition counter-screen; 1,900 compounds, 4% hits; AID 602330; recombinant MMP-2, FRET peptide cleavage fluorescence; inhibition, % at 20 µM; shares compounds with Rpn11 block;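 further: human MMP-2 activated beforehand with APMA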
Thrombin inh: thrombin (bovine) inhibition counter-screen | shares compounds with Rpn11 block | bovine thrombin cleavage of Ub4-pepOG, fluorescence polarization | inhibition, % at 20 µM | 1,900 compounds, 13% hits;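 active means mean inhibition at least 40% at 20 µM, or signal 3 deviations below plate average, so some actives read negative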
Large screens that a line does not name were inactive (follow-up assays come after a bar, where shown); ! = a repeat was not active. Unless noted, no stated cut-off is given here; in the data, active means inhibition above about 40%; inactive means the rest.

COc1cc(/C=C/c2nc3ccccc3c(=O)n2-c2cccc(O)c2)ccc1O	TPT1 inh 33.8, Rpn11 block 92.9 | caTPT1 confirm 50.3 | RNase T1 counter 53.8 | Rpn11 inh conf inactive | MMP-2 inh inactive | Thrombin inh inactive
Cn1ncnc2c(=O)n(C)c(=O)nc1-2	ZTA DNA inh 59.0 | ZTA inh confirm 72.0 | EBNA-1 counter inactive
CC1=NCCc2c1[nH]c1ccccc21	TPT1 inh 24.6, Rpn11 block 61.6 | caTPT1 confirm inactive | RNase T1 counter 21.9 | Rpn11 inh conf inactive | MMP-2 inh inactive | Thrombin inh inactive
CCOP(=O)(C#CC(C)(C)C)C(O)(c1ccccc1)C(F)(F)F (stereo unspecified)	none
COc1cccc(/C=C2\N=C(c3cncc(Br)c3)OC2=O)c1	none
Cc1cccc(CNCCc2ccccc2)n1	none
COc1ccc2nc(/N=C/c3c(O)n(-c4cccc(Cl)c4)c(=O)[nH]c3=O)sc2c1	TPT1 inh 54.9, Rpn11 block 47.5 | caTPT1 confirm inactive | RNase T1 counter inactive | Rpn11 inh conf inactive | MMP-2 inh inactive | Thrombin inh inactive
COc1ccc(CN2C(=O)NC(=O)/C(=C/c3ccoc3)C2=O)cc1	TPT1 inh 174.5, Rpn11 block 186.4 | caTPT1 confirm inactive | RNase T1 counter 32.1 | Rpn11 inh conf 96.4 | MMP-2 inh 43.9 | Thrombin inh inactive
O=c1[nH]c(=O)n(-c2cccc3ccccc23)c(O)c1/C=N/N1CCCCC1c1cccnc1 (stereo unspecified)	TPT1 inh 50.5, Rpn11 block 43.7 | caTPT1 confirm 67.1 | RNase T1 counter 80.6 | Rpn11 inh conf 90.1 | MMP-2 inh inactive | Thrombin inh 66.7
CC1=Nc2ccccc2/C1=C/c1c(O)n(C)c(=O)[nH]c1=O	none
CCN(CC)C(=O)c1ccc2c(c1)C1C(Cl)C(Sc3ccccc3[N+](=O)[O-])CC1C(C(=O)O)N2 (stereo unspecified)	ZTA DNA inh 54.5 | ZTA inh confirm 39.4 | EBNA-1 counter inactive
O=C(NC1CONC1=O)OCC(Cl)(Cl)Cl (stereo unspecified)	none
O=C(O)c1c[nH]c2ccc(S(=O)(=O)N(CCCl)CCCl)cc12	none
O=c1[nH]c(=O)n(CC2CCCO2)c(O)c1/C=C1\C=Nc2ccccc21 (stereo unspecified)	TPT1 inh 36.6!, Rpn11 block 47.5! | caTPT1 confirm inactive | RNase T1 counter 23.5 | Rpn11 inh conf inactive | MMP-2 inh inactive | Thrombin inh inactive
O=C(O)c1ccc(/C=C/c2nc3ccccc3c(=O)n2-c2ccc(Br)cc2)cc1	none
COc1ccc(-n2c(O)c(/C=C3\C=Nc4ccc(Br)cc43)c(=O)[nH]c2=O)cc1	TPT1 inh 33.3, Rpn11 block 65.1 | caTPT1 confirm 25.5 | RNase T1 counter 31.9 | Rpn11 inh conf inactive | MMP-2 inh inactive | Thrombin inh inactive
CCC(=O)OC(Cc1ccccc1)(c1ccccc1)[C@H](C)CN(C)C (stereo partly specified)	none (no result: EBNA-1 inh, TPT1 inh, ZTA DNA inh)
